This note sets out measurements from PubChem BioAssay (NCATS).

Molecules are shown by their SMILES. Results filed as inconclusive are left out. A number with no mark means an inactive call. The source made the active and inactive calls. Calls come from the whole dose curve; as a rule, active = well fitted inhibition curve with a large enough effect; inconclusive = small, poorly fitted or top-dose-only effect; inactive = flat fitted curve, though single readings scatter.
Potency is the fitted concentration of half-maximal effect.

The test system of the first assay is P94_40. In words: qHTS profiling for inhibitors of Plasmodium falciparum proliferation (AID 504749).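 For activity, negative = inhibition: 0% = DMSO vehicle and full inhibition = artemisinin control.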 Note: nearly all actives have a fitted effect of over 60% in size. Conditions: P. falciparum in erythrocytes, SYBR Green DNA, 72 h; series mostly up to 28.7 µM; activity, negative = inhibition: at the top concentration. The essentials:
(§1)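 P. falciparum-infected erythrocytes (0.3% parasitemia, 2.5% hematocrit) incubated with compound 72 h at 37 C, 5% CO2. Parasite DNA detected by SYBR Green after lysis, overnight at room temperature; normalised to 0.29 uM artemisinin and DMSO.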
On the technique in general: Quantitative high-throughput screening tests each substance at several concentrations.
Take `Nc1nc2c(c(=O)[nH]1)N(C=O)[C@H](CNc1ccc(C(=O)N[C@@H](CCC(=O)O)C(=O)O)cc1)CN2`: the “activity, negative = inhibition” value was -14.7% [at 12.8 µM].

With `CCCCCCCCCCCC(CC1OC(=O)C1CCCCCC)OC(=O)C(CC(C)C)NC=O` (stereo not given), the Potency is 355 nM (active).

As for `COc1cccc2c1C(=O)c1c(O)c3c(c(O)c1C2=O)C[C@@](O)(C(=O)CO)C[C@@H]3O[C@H]1C[C@H](N)[C@H](OC2CCCCO2)[C@H](C)O1` (stereo not given in full), the Potency was 2510 nM (active).

Consider `COc1ccc2c(c1OC)C(=O)OC2[C@H]1c2c(cc3c(c2OC)OCO3)CCN1C` (stereo not given in full), for which the “activity, negative = inhibition” value is 1.89%.

As for `OCC(O)C(O)C(O)CO` (stereo not given), the “activity, negative = inhibition” value is -1.53%.

In the case of `CCC(C(=O)O)C1CCC(C)C(C(C)C(O)C(C)C(=O)C(CC)C2OC3(C=CC(O)[C@@]4(CC[C@](C)(C5CC[C@@](O)(CC)C(C)O5)O4)O3)C(C)CC2C)O1` (stereo not given in full), the Potency is 501 nM (active).

With `COc1ccc([C@@H]2CNC(=O)C2)cc1OC1CCCC1`, the “activity, negative = inhibition” value is -0.733% [at 12.8 µM].

The next assay deals with PAD. The description is as above. Conditions: P. falciparum in erythrocytes, SYBR Green DNA, 72 h; series mostly up to 28.7 µM; activity, negative = inhibition: at the top concentration. The gist of the method:
as §1
`Nc1nc2c(c(=O)[nH]1)N(C=O)[C@H](CNc1ccc(C(=O)N[C@@H](CCC(=O)O)C(=O)O)cc1)CN2`: the “activity, negative = inhibition” value is 1.11% [at 12.8 µM].

For the compound `COc1cccc2c1C(=O)c1c(O)c3c(c(O)c1C2=O)C[C@@](O)(C(=O)CO)C[C@@H]3O[C@H]1C[C@H](N)[C@H](OC2CCCCO2)[C@H](C)O1` (stereo not given in full), the Potency is 2240 nM (active).

As for `COc1ccc2c(c1OC)C(=O)OC2[C@H]1c2c(cc3c(c2OC)OCO3)CCN1C` (stereo not given in full), the “activity, negative = inhibition” value was 1.83%.

Consider `OCC(O)C(O)C(O)CO` (stereo not given), for which the “activity, negative = inhibition” value is 5.33%.

Consider `CCC(C(=O)O)C1CCC(C)C(C(C)C(O)C(C)C(=O)C(CC)C2OC3(C=CC(O)[C@@]4(CC[C@](C)(C5CC[C@@](O)(CC)C(C)O5)O4)O3)C(C)CC2C)O1` (stereo not given in full), for which the Potency was 1410 nM (active).

In the case of `COc1ccc([C@@H]2CNC(=O)C2)cc1OC1CCCC1`, the “activity, negative = inhibition” value was 1.34% [at 12.8 µM].

The next assay deals with PC15. The description is as above. Conditions: P. falciparum in erythrocytes, SYBR Green DNA, 72 h; series mostly up to 28.7 µM; activity, negative = inhibition: at the top concentration. The gist of the method:
as §1
Take `Nc1nc2c(c(=O)[nH]1)N(C=O)[C@H](CNc1ccc(C(=O)N[C@@H](CCC(=O)O)C(=O)O)cc1)CN2`: the “activity, negative = inhibition” value is 3.73% [at 12.8 µM].

For the compound `CCCCCCCCCCCC(CC1OC(=O)C1CCCCCC)OC(=O)C(CC(C)C)NC=O` (stereo not given), the Potency was 1120 nM (active).

As to `COc1cccc2c1C(=O)c1c(O)c3c(c(O)c1C2=O)C[C@@](O)(C(=O)CO)C[C@@H]3O[C@H]1C[C@H](N)[C@H](OC2CCCCO2)[C@H](C)O1` (stereo not given in full), the Potency is 10000 nM (active).

As to `COc1ccc2c(c1OC)C(=O)OC2[C@H]1c2c(cc3c(c2OC)OCO3)CCN1C` (stereo not given in full), the “activity, negative = inhibition” value was 1.54%.

For `OCC(O)C(O)C(O)CO` (stereo not given), the “activity, negative = inhibition” value is 15.8%.

With `CCC(C(=O)O)C1CCC(C)C(C(C)C(O)C(C)C(=O)C(CC)C2OC3(C=CC(O)[C@@]4(CC[C@](C)(C5CC[C@@](O)(CC)C(C)O5)O4)O3)C(C)CC2C)O1` (stereo not given in full), the Potency was 2000 nM (active).

Turning to `COc1ccc([C@@H]2CNC(=O)C2)cc1OC1CCCC1`, the “activity, negative = inhibition” value is 5.17% [at 12.8 µM].

In a further assay the test system is PC26. The assay is described as above. The settings on record: P. falciparum in erythrocytes, SYBR Green DNA, 72 h; series mostly up to 28.7 µM; activity, negative = inhibition: at the top concentration. The essentials:
as §1
As for `Nc1nc2c(c(=O)[nH]1)N(C=O)[C@H](CNc1ccc(C(=O)N[C@@H](CCC(=O)O)C(=O)O)cc1)CN2`, the “activity, negative = inhibition” value is -5.45% [at 12.8 µM].

For `COc1cccc2c1C(=O)c1c(O)c3c(c(O)c1C2=O)C[C@@](O)(C(=O)CO)C[C@@H]3O[C@H]1C[C@H](N)[C@H](OC2CCCCO2)[C@H](C)O1` (stereo not given in full), the Potency was 7570 nM (active).

In the case of `COc1ccc2c(c1OC)C(=O)OC2[C@H]1c2c(cc3c(c2OC)OCO3)CCN1C` (stereo not given in full), the “activity, negative = inhibition” value is -7.7%.

Turning to `OCC(O)C(O)C(O)CO` (stereo not given), the “activity, negative = inhibition” value is 3.41%.

On to `CCC(C(=O)O)C1CCC(C)C(C(C)C(O)C(C)C(=O)C(CC)C2OC3(C=CC(O)[C@@]4(CC[C@](C)(C5CC[C@@](O)(CC)C(C)O5)O4)O3)C(C)CC2C)O1` (stereo not given in full), for which the Potency is 478 nM (active).

Consider `COc1ccc([C@@H]2CNC(=O)C2)cc1OC1CCCC1`, for which the “activity, negative = inhibition” value is -0.599% [at 12.8 µM].

A further assay deals with PC49. The assay is described as above. Conditions: P. falciparum in erythrocytes, SYBR Green DNA, 72 h; series mostly up to 28.7 µM; activity, negative = inhibition: at the top concentration. The gist of the method:
as §1
As to `Nc1nc2c(c(=O)[nH]1)N(C=O)[C@H](CNc1ccc(C(=O)N[C@@H](CCC(=O)O)C(=O)O)cc1)CN2`, the “activity, negative = inhibition” value is 13.4% [at 12.8 µM].

For `CCCCCCCCCCCC(CC1OC(=O)C1CCCCCC)OC(=O)C(CC(C)C)NC=O` (stereo not given), the Potency is 891 nM (active).

As to `COc1cccc2c1C(=O)c1c(O)c3c(c(O)c1C2=O)C[C@@](O)(C(=O)CO)C[C@@H]3O[C@H]1C[C@H](N)[C@H](OC2CCCCO2)[C@H](C)O1` (stereo not given in full), the Potency is 4470 nM (active).

Regarding `COc1ccc2c(c1OC)C(=O)OC2[C@H]1c2c(cc3c(c2OC)OCO3)CCN1C` (stereo not given in full), the “activity, negative = inhibition” value is -2.02%.

As for `OCC(O)C(O)C(O)CO` (stereo not given), the “activity, negative = inhibition” value is 4.69%.

Take `CCC(C(=O)O)C1CCC(C)C(C(C)C(O)C(C)C(=O)C(CC)C2OC3(C=CC(O)[C@@]4(CC[C@](C)(C5CC[C@@](O)(CC)C(C)O5)O4)O3)C(C)CC2C)O1` (stereo not given in full): the Potency was 2510 nM (active).

For the compound `COc1ccc([C@@H]2CNC(=O)C2)cc1OC1CCCC1`, the “activity, negative = inhibition” value was 10.8% [at 12.8 µM].

For a further assay, the system named is SC27B. The description is as above. Conditions: P. falciparum in erythrocytes, SYBR Green DNA, 72 h; series mostly up to 28.7 µM; activity, negative = inhibition: at the top concentration. The essentials: as §1
As for `Nc1nc2c(c(=O)[nH]1)N(C=O)[C@H](CNc1ccc(C(=O)N[C@@H](CCC(=O)O)C(=O)O)cc1)CN2`, the “activity, negative = inhibition” value is -1.96% [at 12.8 µM].

For the compound `CCCCCCCCCCCC(CC1OC(=O)C1CCCCCC)OC(=O)C(CC(C)C)NC=O` (stereo not given), the Potency was 447 nM (active).

For the compound `COc1cccc2c1C(=O)c1c(O)c3c(c(O)c1C2=O)C[C@@](O)(C(=O)CO)C[C@@H]3O[C@H]1C[C@H](N)[C@H](OC2CCCCO2)[C@H](C)O1` (stereo not given in full), the Potency was 2820 nM (active).

`COc1ccc2c(c1OC)C(=O)OC2[C@H]1c2c(cc3c(c2OC)OCO3)CCN1C` (stereo not given in full): the “activity, negative = inhibition” value was -0.147%.

As to `OCC(O)C(O)C(O)CO` (stereo not given), the “activity, negative = inhibition” value was -0.943%.

On to `CCC(C(=O)O)C1CCC(C)C(C(C)C(O)C(C)C(=O)C(CC)C2OC3(C=CC(O)[C@@]4(CC[C@](C)(C5CC[C@@](O)(CC)C(C)O5)O4)O3)C(C)CC2C)O1` (stereo not given in full), for which the Potency was 794 nM (active).

With `COc1ccc([C@@H]2CNC(=O)C2)cc1OC1CCCC1`, the “activity, negative = inhibition” value was 0.324% [at 12.8 µM].
